Screening data as filed in PubChem.
GLP-1R inv ag: inverse agonists of human GLP-1 receptor | actives 1.6% (n = 410,000) | Potency, µM (doses to about 38.3 µM), actives largely listed as inhibitors | HEK293 GLP-1R CRE-luciferase, luminescence, 24 h; GLP-1R form is constitutively active | P43220; also: nearly all actives have a fitted effect of over 55% in size
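HEK293 cells stably co-expressing a cAMP-responsive luciferase reporter and constitutively active GLP-1R were seeded, incubated 12 h, then exposed to compounds for 24 h at 37 C. Luminescence was read 12 min after detection reagent; inverse agonists lower signal.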
ClpP mod: qHTS Assay for Activators of ClpP. ATP-dependent Clp protease proteolytic subunit (Bacillus subtilis (strain 168)), P80244. purified B. subtilis ClpP, FRET peptide cleavage, 20 min. AID 651965, 2013. Potency, µM (top dose mostly 57.5 µM). actives 1.9% (n = 340,000); active = well fitted falling curve with a large enough effect; inconclusive = small, poorly fitted or top-dose-only effect; inactive = no such curve, though single readings can be large or run the other way; also: the source files actives as falling curves though it sought activators and does not explain the sign; nearly all actives have a fitted effect of over 65% in size
Target sequence (P80244 whole entry, looked up): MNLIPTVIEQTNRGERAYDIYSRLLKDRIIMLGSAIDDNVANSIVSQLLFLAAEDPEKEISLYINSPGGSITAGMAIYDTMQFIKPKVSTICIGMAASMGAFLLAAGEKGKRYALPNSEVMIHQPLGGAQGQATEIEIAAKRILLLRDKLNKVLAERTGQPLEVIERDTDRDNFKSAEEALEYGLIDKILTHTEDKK
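Purified B. subtilis ClpP, 10 microg/mL final in Tris/HCl pH8 with KCl, BSA, glycerol and Tween-20, cleaved an Abz/nitrotyrosine-quenched decapeptide. Fluorescence (ex 320, em 430) was read at 0 and 20 min at room temperature. Delta was normalized to 5.8 microM ADEP and DMSO/no-enzyme controls.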
D3 antag: blocks the human D3 dopamine receptor | P35462 | D3R cells, DiscoveRx beta-arrestin luminescence, antagonist mode; hits give low values | max response, negative = inhibition, % | actives 2.5% (n = 360,000) | AID 652054; in the data active = max response below about -50%; inconclusive = no clear call, values can overlap the other calls
Target sequence (P35462 whole entry, looked up): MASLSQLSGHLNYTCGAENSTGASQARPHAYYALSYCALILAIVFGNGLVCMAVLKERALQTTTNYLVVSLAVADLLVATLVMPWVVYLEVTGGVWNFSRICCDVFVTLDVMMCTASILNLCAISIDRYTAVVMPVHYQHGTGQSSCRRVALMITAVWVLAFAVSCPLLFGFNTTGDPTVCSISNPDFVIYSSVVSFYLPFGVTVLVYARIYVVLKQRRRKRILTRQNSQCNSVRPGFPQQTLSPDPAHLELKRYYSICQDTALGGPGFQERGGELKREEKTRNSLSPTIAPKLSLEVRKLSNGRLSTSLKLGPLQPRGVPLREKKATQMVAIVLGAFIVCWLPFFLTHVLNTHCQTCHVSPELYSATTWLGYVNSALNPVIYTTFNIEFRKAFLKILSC
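Cells expressing the human receptor were seeded at 1500 cells/well, incubated overnight at 37 degrees C in 5% CO2, then exposed to library compounds with dopamine controls for 90 minutes at 37 degrees C before luminescent detection.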
GLP-1R agonist: GLP-1 receptor (human) agonism | HEK293 GLP-1R CRE-luciferase, luminescence, 4-6 h; cells express a hypersensitive GLP-1R form | Potency, µM (doses to about 45.6 µM), usual class: activators | actives 0.007% (n = 380,000)
GLP1R cytotox: cytotoxicity counter-screen for GLP-1 receptor inverse agonists | HEK293 cAMP-luciferase reporter cells, luminescence, 24 h | actives 0.13% (n = 410,000) | Potency, µM (series often up to 38.3 µM), most hits filed as inhibitors;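 also: loss of luciferase light is scored as toxicity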
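To flag toxic compounds, the library was rerun on cells for 24 hr at 37 deg C and 5% CO2. Viability-linked luminescence was captured 12 min after adding luciferase detection reagent.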
DRD3 agonist: D3 dopamine receptor (human) agonism | D3R DiscoveRx beta-arrestin cells, luminescence, 90 min | max activation, % | actives 0.58% (n = 410,000) | AID 652048; in the data active = max activation above about 30%
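Cells at 1500/well, incubated overnight, then treated with pinned compounds (dopamine as control) for 90 min at 37 degrees C. DiscoveRx reagent added for 30 - 60 minutes at room temperature; luminescence read.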
A number is an active result; n = inactive; u = inconclusive; x = no result given; ! = repeats disagree. Rows were chosen to be rich in hits. Some 5.7% of all compounds tested hit in one or more screens of this group. Unless noted, calls follow the shape of the dose curve; as a rule, active = well fitted curve in the direction sought with a large enough effect; inconclusive = small, poorly fitted or top-dose-only effect, or another doubt; inactive = no such curve, though single readings can be large; an effect the other way counts as inactive or inconclusive.

SMILES	GLP-1R inv ag	ClpP mod	D3 antag	GLP-1R agonist	GLP1R cytotox	DRD3 agonist
COC(=O)c1c(NC(=O)CSc2nnc3ccccn23)sc2c1CCC2	n	28µM	n	n	n	n
CCOC(=O)[C@]12CCCC=C1N(Cc1ccc(Cl)cc1Cl)C(=O)[C@H](CC(=O)NCc1ccc(OC)c(OC)c1)C2	u	n	n	n	n	n
Cc1ccc(-n2nc3c(=O)n(C(C)C(=O)NCCCc4ccccc4)nc(C)c3c2C)cc1 (configuration not stated)	5.01µM	n	n	n	n	n
N#C/C(=C/c1ccc(N2CCCCCC2)o1)c1ccc(Cl)cc1	u	n	-64	n	u	n
CCCc1nc2ccccc2n1C(CC)C(=O)NC(C)(C)C (configuration not stated)	n	n	n	x	n	n
Cc1ccccc1CS(=O)(=O)c1nnc([C@H](Cc2ccccc2)NC(=O)OC(C)(C)C)o1	10µM	n	-53.2	n	u	n
Cc1cccc(NC(=O)c2cc3c(=O)n(Cc4ccco4)ccc3nc2C)c1	u	n	x	x	n	n
O=C(CCC(=O)N1CCOc2ccc(Cl)cc21)NCCCN1CCN(Cc2ccccc2)CC1	u	n	-60	n	n	n
CNC[C@H](O)c1cccc(O)c1	n	n	n	u	n	44.6!
O=C(COc1ccc2c3c(c(=O)oc2c1)CCC3)N[C@@H](Cc1ccccc1)C(=O)O	n	n	n	n	n	33
COCCCn1c(SCc2cccc(C(F)(F)F)c2)nc2cc(OC)c(OC)cc2c1=N	n	n	n	n	n	n
Cn1c(=O)c2c(nc(Cl)n2CC(=O)NC2(C#N)CCCCC2)n(C)c1=O	n	28µM	n	n	n	n
CCOc1ccc(CCNC(=O)Cn2c(-c3cccs3)cc3ccccc32)cc1	n	u	x	x	n	n
COc1ccc(-c2nc3ccccc3o2)cc1NC(=O)c1ccc(OCC(C)C)cc1	n	u	x	x	n	n
CCc1nnc(NS(=O)(=O)c2ccc(NC(=O)c3ccc([N+](=O)[O-])s3)cc2)s1	n	n	n	n	n	n
OCC1(Cc2ccccc2)CCN(Cc2cnc(-c3ccc(Cl)cc3)nc2)CC1	u	x	n	n	n	n
CCN1CCN(Cc2cccc(Oc3ccccc3)c2)CC1	n	n	-52	n	n	n
Cc1ccc(-c2[nH]ncc2CNC(C)c2ccccc2)cc1 (configuration not stated)	x	n	x	x	x	x
CC1CCN(CCCNC(=O)c2cc3c(s2)-c2ccccc2OC3)CC1	u	n	-83	n	n	n
COc1cc(CNCCc2c[nH]c3ccccc23)ccc1OCc1ccccc1F	7.9µM	n	-56	n	n	n
CCCCn1nnnc1C(c1ccc(OC)cc1)N1CCN(C/C=C/c2ccccc2)CC1 (configuration not stated)	u	n	-107	n	n	n
CC1CCN(c2ccc(-c3cccc(NS(=O)(=O)c4ccc(F)cc4F)c3)nn2)CC1	u	n	x	x	n	n
Cc1cc(C)n2ncc(C(=O)NCc3ccccc3)c2n1	n	28µM	n	u	n	n
Cc1cc(N2CCN(c3ccc(F)cc3)CC2)n2cnnc2n1	n	n	x	x	n	n
COc1cc(C)c(S(=O)(=O)NC2CC(C)(C)NC(C)(C)C2)cc1C	u	n	n	n	n	n
SMILES	GLP-1R inv ag	ClpP mod	D3 antag	GLP-1R agonist	GLP1R cytotox	DRD3 agonist
CCC(=O)N1CCN(c2ccc(Cl)cc2NC(=O)Cc2ccc(Cl)cc2)CC1	n	n	n	n	n	n
CSc1ccc(CCNC(=O)C2=C(C)C(=O)OC23CCCCC3)cc1	n	n	x	x	n	n
Cc1nnc(NC(=O)CSCc2cc(=O)c3cc(Cl)ccc3[nH]2)s1	n	n	x	x	n	n
CC(C)CC1=NN(C(=O)c2ccncc2)C(O)(C(F)(F)F)C1 (configuration not stated)	1.1µM	n	n	n	n	n
COc1ccccc1NS(=O)(=O)c1cc([N+](=O)[O-])ccc1N/N=C/c1c[nH]c2ccccc12	5µM	n	-88	n	n	n
CNc1c(NC(=O)c2cc(OC)cc(OC)c2)c(=O)oc2ccccc12	n	n	x	x	n	n
C[C@@H]1[C@H]2[C@@H](O[C@@H]3O[C@H](CO)[C@@H](O)[C@H](O)[C@H]3O)OC=C(C(=O)O)[C@H]2C[C@@H]1O	n	n	n	n	n	43
CCCCNC(=O)C1CCN(C/C(C)=C/c2ccccc2)CC1	n	n	-65.6	n	n	n
Cc1cc(O)c(/C=N/Nc2ccc(Cl)cc2)c(=O)o1	u	n	n	n	n	n
COc1ccc(NC(=O)CSCC(=O)N(C)Cc2ccc(Cl)c(Cl)c2)cc1	10µM	n	n	n	n	n
Cc1ccc(NCC(O)Cn2cnc3c2c(=O)n(C)c(=O)n3C)cc1 (configuration not stated)	n	28.2µM	n	n	n	n
CC1C(=O)CC(c2ccc([N+](=O)[O-])cc2)NC1c1ccc([N+](=O)[O-])cc1 (configuration not stated)	8.91µM	x	n	n	n	n
CC(=O)c1ccc(NC(=O)CC2Oc3ccc(C)cc3NC2=O)cc1 (configuration not stated)	n	n	x	x	n	n
C/C(=C(\CCOC(=O)c1ccccc1)SS/C(CCOC(=O)c1ccccc1)=C(/C)N(C=O)Cc1cnc(C)nc1N)N(C=O)Cc1cnc(C)nc1N	x	x	x	x	x	n
CN(Cc1ccccc1)C(=O)CSc1nc2ccsc2c(=O)n1-c1ccc(F)cc1	n	n	x	x	n	n
Cc1ccc(C)c(CN2C(=O)c3ccccc3S(=O)c3ccc(C(=O)N4CCN(c5ccccn5)CC4)cc32)c1 (configuration not stated)	2.24µM	x	n	n	n	n
COC(=O)c1ccc(/C=C/c2ccc3cccc(OC(C)=O)c3n2)cc1	n	u	-64	n	n	n
CCn1c(SCCN2CCCCC2)nnc1-c1ccc(S(=O)(=O)N2CCOCC2)cc1	n	n	-74.0	n	n	n
COc1cccc(-c2c(-c3ccccc3OC)ncn2Cc2cccc(-c3ccccc3)c2)c1	u	28µM	u	x	u	n
Cc1cc2c(Nc3ccccc3)ncnc2s1	n	x	-61	n	n	n
Cc1cccc(Nc2nc(N)nc(CN3CCC(C(N)=O)CC3)n2)c1C	n	n	n	n	n	n
